PERK inh – inhibitors of human PERK kinase | CHO PERK-DD fusion, SEAP luminescence translation reporter | 0.17% of 220,000 active | inhibition, % at 5.6 µM;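 active = inhibition above the mean inhibition of all tested compounds plus 3 SD, set separately per screening campaign, cut at about 2.9% in these data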;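 also: PERK kinase domain activated by AP20187 dimerizer at 100 nM; 0% = DMSO with dimerizer and 100% = rapamycin at 8.4 µM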
eIF4E-4G inh – eIF4E/eIF4G interaction inhibition in translation initiation | AID 782 | inhibition, % at 21.7 µM | 0.37% of 220,000 active | TR-FRET eIF4E-eIF4GI(517-606) binding, 2 h;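 active = inhibition above about 30%, limit read from the data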;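 also: 0% = full FRET control wells and 100% = background wells lacking eIF4GI fragment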
PABP polyA inh – PABP-poly(A) binding inhibition. P11940. PABP-poly(A) RNA binding, fluorescence polarization. calls only at 35 µM. 1% of 290,000 active. AID 2014;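 also: calls also rest on retests at 20 µM and on dose response follow-up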
eIF4H inh – inhibitors of RNA binding by human eIF4H; Q15056; eIF4H fluorescence polarization binding assay; inhibition, % at 35 µM; 0.94% of 290,000 active;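 also: calls also rest on retests at 20 µM and on dose response follow-up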
PABP1 MLLE inh – inhibitors of microRNA-mediated deadenylation, human PABP1 MLLE binding; P11940; GST-MLLE / FITC-PAM2 fluorescence polarization; inhibition, % at 20 µM; 0.36% of 360,000 active; in the data active = inhibition above about 35%, passing the limit was not always enough;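 also: plate controls were DMSO wells with GST-MLLE for no effect and wells lacking GST-MLLE protein for full effect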
Numbers without * were called inactive; i = inactive; ? = inconclusive; / = no result given; + = active, no number. Rows were chosen to be rich in hits. Some 1.6% of all compounds tested hit in one or more screens of this group. Unless noted, no rule for the calls is given here.

SMILES | PERK inh | eIF4E-4G inh | PABP polyA inh | eIF4H inh | PABP1 MLLE inh
CC(=O)N1C(=O)/C(=C2\SC(=S)N(c3c(C)n(C)n(-c4ccccc4)c3=O)C2=O)c2ccccc21 | 1 | -2 | i | -3 | 47*
CCCCc1cn([C@@H](CCCCN)C(=O)N2CCNCC2)nn1 | 2 | -1 | ? | ? | 49*
O=C(O)CCCN1C(=O)/C(=C\c2ccc(-c3nc4ccccc4s3)o2)SC1=S | 3 | 15 | + | 96* | -99
Cc1cccn2c(=O)c(C=O)c(N3CCCCC3)nc12 | 0 | 0 | i | 5 | 12
O=S(=O)(c1ccc(F)c(F)c1)N1CCN(S(=O)(=O)c2cccs2)CC1 | / | / | i | -14 | -1
CCOc1ccc(C(=O)N[C@H](C(=O)Nc2ccc(S(=O)(=O)Nc3nccs3)cc2)C(C)C)cc1 | / | / | / | / | 8
COc1ccc(/C=C2\SC(=S)N(C(Cc3ccccc3)C(=O)O)C2=O)cc1 (centres undefined) | 0 | 4 | i | -1 | 12
O=C(COc1ccc(/C=N/NC(=O)c2ccccc2Br)cc1)Nc1ccccc1 | / | / | i | 0 | 6
COC(=O)c1ccc(OCCOc2ccc(C(=O)OC)cc2)cc1 | 3.5* | -12 | i | -9 | 3
COC(=O)C1=C(C(=O)OC)C(c2cc(Br)ccc2O)c2sc(=O)[nH]c2S1 (centres undefined) | 1 | 3 | i | 0 | 44*
Cc1noc(C)c1C(=O)N1CCC1(C)C(=O)NS(=O)(=O)c1ccccc1C(F)(F)F (centres undefined) | / | / | / | / | 5
N#Cc1c2ccc(OCC(N)=O)cc2n2ccccc12 | 0 | 4 | i | 32 | 35
CC(O)Cn1ccccc1=N (centres undefined) | 1 | / | + | 83* | 1
CCOc1ccc(NC(=S)NC(=O)c2cccnc2)c([N+](=O)[O-])c1 | / | / | i | -13 | 44*
CC(C)C[C@H](N)c1cn([C@@H](CCCCN)C(=O)N2CCNCC2)nn1 | 1 | 2 | + | 16 | 10
OCc1cn(-c2ccccc2)nc1-c1ccco1 | 0 | -13 | i | 16 | 18
O=C(Cc1n[nH]c(=O)c2ccccc12)OCC(=O)c1ccc(OC(F)F)cc1OC(F)F | / | / | / | / | 3
Cc1ccc2c(c1)-c1c(ssc1=S)C(C)(C)N2C(=O)CSc1nncn1C | -1 | 5 | + | 2.4* | 25
CC(C)(C)OC(=O)NCCCC[C@H](NC(=O)c1nc[nH]c1C(=O)NCc1ccccc1)C(=O)OC(C)(C)C | 0 | 1 | i | 0 | 9
COc1ccc(/C(O)=C2/C(=O)C(=O)N(CC3CCCO3)C2c2cccc(OC)c2)cc1 (centres undefined) | 0 | 5 | i | 1 | -13
O=C(CSc1ccc(-c2ccco2)nn1)c1ccccc1 | 1 | -2 | + | 101* | 28
Cc1c(C(=O)OCC(=O)Nc2ccc(C(=O)N(C)C)cc2)oc2ccccc12 | / | / | i | -9 | 0
CC(=O)c1c(C(C)=O)c(C)n(-c2cccc3cccnc23)c1C | 1 | 1 | + | 101 | 24
COCc1c(C(=O)OCc2nc3ccsc3c(=O)[nH]2)oc2ccccc12 | / | / | / | / | 8
O=C(Nc1cccc(N=Cc2cc(Br)cc(Br)c2O)c1)c1ccco1 | 1 | 4 | + | ? | -8
SMILES | PERK inh | eIF4E-4G inh | PABP polyA inh | eIF4H inh | PABP1 MLLE inh
CCOC(=O)c1c(CSc2cccs2)n(C)c2cc(Br)c(O)c(CN(C)C)c12 | -1 | 2 | i | -5 | 12
NS(=O)(=O)c1ccc(N=Nc2c[nH]c(=O)c(O)c2)cc1 | 0 | 7 | + | 54* | 102
COc1ccc(CC(=O)NCc2ccc(F)cc2)cc1S(=O)(=O)N1CCOCC1 | / | / | / | / | -3
COC(=O)c1ccc(CSc2nc3ccccc3s2)o1 | 1 | 2 | i | -11 | 16
O=C(/C=C/c1ccco1)NC(=S)Nc1cc(C(F)(F)F)ccc1N1CCOCC1 | 0 | -4 | + | 79 | -4
O=C(NC(=S)Nc1ccccc1Br)c1ccco1 | / | / | i | -9 | 45*
CCO/C=C1\C(=O)N(CC)c2ccccc21 | 0 | 3 | + | + | 16
Cc1ccc2[nH]c(=O)c(C(c3nnnn3CC3CCCO3)N3CCc4ccccc4C3)cc2c1 (centres undefined) | 0 | / | i | -3 | 78*
CS(=O)(=O)c1cccc(C(=O)N(CCc2ccccc2)Cc2cccs2)c1 | / | / | i | -4 | -36
Cc1ccc2ncccc2c1NS(=O)(=O)c1ccccc1 | 0 | 11 | i | 8 | -111
